# Measurements as given in the supplement of paper PMC3334620.
# The full ranking holds about 33,000 sequences; the median of “E-score (-0.5 to 0.5)” is about -0.036, and the highest 2% start at about 0.37. Only a selection was taken, and the highest values are over-represented in it overall.
# Target: T1, Yer064c (UniProt P40041)
# T1 sequence: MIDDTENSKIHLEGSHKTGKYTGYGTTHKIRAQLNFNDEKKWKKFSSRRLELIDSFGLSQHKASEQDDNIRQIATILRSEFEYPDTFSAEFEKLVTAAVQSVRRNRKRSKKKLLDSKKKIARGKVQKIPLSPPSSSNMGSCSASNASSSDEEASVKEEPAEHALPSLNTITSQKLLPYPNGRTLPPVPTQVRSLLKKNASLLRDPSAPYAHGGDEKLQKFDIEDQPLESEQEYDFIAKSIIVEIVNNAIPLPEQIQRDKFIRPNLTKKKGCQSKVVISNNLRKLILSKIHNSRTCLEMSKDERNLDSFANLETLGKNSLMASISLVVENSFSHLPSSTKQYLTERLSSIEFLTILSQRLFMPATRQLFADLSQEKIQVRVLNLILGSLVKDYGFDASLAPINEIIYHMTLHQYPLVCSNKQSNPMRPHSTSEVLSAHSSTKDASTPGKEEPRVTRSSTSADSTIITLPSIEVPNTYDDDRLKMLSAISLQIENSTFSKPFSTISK
# Assay: PBM E-score (8-mer binding enrichment) (E-score (-0.5 to 0.5)); higher = stronger / more preferred TF binding
# Conditions: protein concentration: 200 nM; construct: GST-full length
# Procedure: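 Universal 'all 10-mer' protein binding microarrays (Agilent AMADID 015681) probed with GST-tagged S. cerevisiae TFs (full-length or DBD) made by in vitro transcription/translation (PURExpress), about 100-200 nM. Bound TF was detected with fluorescent anti-GST. Each ungapped 8-mer (which stands for itself and its reverse complement) is scored by the PBM enrichment score (E-score), a modified Wilcoxon-Mann-Whitney statistic from -0.5 to +0.5, computed with the Universal PBM Analysis Suite. Scale: above 0.35 generally sequence-specific binding.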
row,Sequence,PBM E-score
1,CCATTGAC,0.0546
2,CTGAATCC,0.235
3,CATCATCG,0.125
4,GAATCACA,0.439
5,GGTCTTAC,0.131
6,CACTCCTA,-0.0701
7,AGCGGAAG,-0.191
8,ATCGCCTG,-0.012
9,ATTCATAG,0.166
10,AGTCTCCA,0.27
11,AGTCACCG,0.476
12,GCTCATAA,0.136
13,AGTCACAC,0.477
14,AACTCGAA,-0.0714
15,CAGTCATC,0.467
16,TCTAGTCA,0.447
17,CAGGGGCC,-0.269
18,CGTCACTA,0.0406
19,CGTCGCTC,-0.159
20,AGCAGTCG,0.065
21,CATTTCGA,-0.0334
22,ATAATCCC,-0.227

row,Sequence,PBM E-score
1,CGTGACCC,0.0177
2,CATCATGA,0.294
3,CTCTCCAC,-0.0601
4,AGACGACT,0.397
5,AGGTAGGG,-0.121
6,CGATTAAA,0.249
7,ACGTCTAA,0.0568
8,CGCGACTC,0.438
9,ATAGGATG,0.0522
10,AAGGAGTC,0.412
11,CATCATGC,0.0857
12,GGTAGTGA,0.0671
13,CTTACCGA,-0.0159
14,ATGGCTTC,0.156
15,AACTCGAC,0.0909
16,AGTCGTGA,0.375
17,AGGACTGA,0.244
18,GGAATCAA,0.257
19,TATTTGCA,0.0422
20,AAATTTCC,-0.0423
21,AGGTAACG,-0.0878
22,AACCGTGT,0.0249

row,Sequence,PBM E-score
1,GGTCAATA,0.108
2,CGATAGTC,0.422
3,AGGCCGCA,-0.226
4,GCCAAGGC,-0.214
5,CTTCAGGA,0.00919
6,AAAGACTA,0.392
7,AAACCGGC,-0.0714
8,AAGTCGGT,0.0145
9,CAGTCGCC,0.254
10,AGTCATTA,0.487
11,AGACTTAA,0.195
12,GACTAGCA,0.374
13,ACGACGAA,0.139
14,AGGGCTGC,-0.346
15,GTACTTAA,0.123
16,AGCGCTGA,0.0781
17,CTGAGCCA,0.31
18,AAGTACTC,0.282
19,CAAGACTC,0.429
20,ACTGTGAA,0.0208
21,GCAATACC,-0.127
22,CGTCATTC,-0.0565

row,Sequence,PBM E-score
1,GGAGACAA,-0.173
2,GAAGTTAC,0.0811
3,AGTCGCCG,0.36
4,GAATCACC,0.456
5,GAACTAGA,0.0303
6,AGTAAAGG,0.0771
7,AAGGTAGA,-0.209
8,AACTCCCC,0.0421
9,CCCCTACC,-0.124
10,CGTTCCAC,-0.25
11,CGAGACTA,0.37
12,CCCCAGGC,-0.41
13,ACTCACTC,0.371
14,CACTAACC,-0.153
15,AATTCACC,-0.0422
16,CGCTGAAC,-0.0322
17,TAATTCAA,0.14
18,AACCAGTA,-0.0555
19,ACGTCACC,-0.162
20,CGATAGCC,-0.0746
21,ATTTCATA,-0.0227
